The values below come from PubChem BioAssay (NCI).

Some test systems named below: SK-MEL-2 melanoma; EKVX NSCLC; SN12C renal; UO-31 renal; TK-10 renal; ACHN renal; CAKI-1 renal; A498 renal; CCRF-CEM leukemia; MOLT-4 leukemia; SR leukemia; RPMI-8226 leukemia; OVCAR-8 ovarian; OVCAR-5 ovarian; OVCAR-4 ovarian; SK-OV-3 ovarian; IGROV1 ovarian; OVCAR-3 ovarian; HS 578T breast; NCI/ADR-RES ovarian.
Assay in all cases: NCI-60 one-dose screen, 48 h (100 = growth as untreated, 0 = no growth, -100 = all killed)
What all share (details): 10 µM unless noted

Compounds without any hit were thinned out: in the full panel of roughly 83,000, 20% have a hit.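 Cell lines were cultured in 96-well plates, exposed to a single compound concentration, and assessed for percent growth 48 hours later.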 Unmarked numbers belong to inactive results. Calls of active or inactive are those of the source. How the source made its calls: active means growth percent below 10; inactive means the rest.

Consider `Cn1cccc1-c1nc2c3c(ccc2[nH]1)C(=O)c1ccccc1C3=O`, for which the growth in the assay with SK-MEL-2 melanoma was 91.4%; with EKVX NSCLC, 65.2%; in the assay with SN12C renal, 91.9%; in the assay on UO-31 renal it was 58.7%; in the assay on TK-10 renal, 98.7%; in the assay with ACHN renal, 80.7%. Further, the growth in the assay on CAKI-1 renal is 96.3%; in the assay with A498 renal, 88.7%; in the assay on CCRF-CEM leukemia, 78.9%; in the assay with MOLT-4 leukemia, 62.1%; in the assay on SR leukemia it was 27.1%; in the assay with RPMI-8226 leukemia, 61.5%. Also, the growth with OVCAR-8 ovarian was 85.8%; in the assay with OVCAR-5 ovarian, 90.4%; with OVCAR-4 ovarian it was 46.5%; in the assay with SK-OV-3 ovarian, 118%; in the assay with IGROV1 ovarian, 79.1%; in the assay with OVCAR-3 ovarian it was 95%. The growth in the assay on HS 578T breast is 115%; with NCI/ADR-RES ovarian it was 81.8%.
With `COc1ccc2[nH]cc(-c3noc(C(=O)c4cn(C)c5ccc(F)cc45)n3)c2c1`, the growth in the assay on SK-MEL-2 melanoma was 94.7%; with EKVX NSCLC, 76.9%; with SN12C renal it was 93%; with UO-31 renal, 67.9%; in the assay with TK-10 renal, 113%; in the assay with ACHN renal it was 88.4%. Also, the growth was 81.5% with CAKI-1 renal; 95.8% in the assay with A498 renal; 99.2% in the assay on CCRF-CEM leukemia; 95.4% in the assay with MOLT-4 leukemia; 89.7% in the assay with SR leukemia; 104% in the assay with RPMI-8226 leukemia. In addition, the growth with OVCAR-8 ovarian is 93.6%; with OVCAR-5 ovarian it was 99.9%; in the assay on OVCAR-4 ovarian, 95.2%; in the assay with SK-OV-3 ovarian it was 87.3%; in the assay with IGROV1 ovarian it was 60.1%; with OVCAR-3 ovarian, 97.5%. Further, the results for the growth in the assay on HS 578T breast and in the assay with NCI/ADR-RES ovarian were 90.9% and 96%, respectively.
Turning to `CC(C)C[C@@H](NC(=O)[C@@H](Cc1ccccc1)NC(=O)c1cnccn1)B1Oc2ccc(C[C@H](NC(=O)[C@H](Cc3ccc4c(c3)OB([C@@H](CC(C)C)NC(=O)[C@@H](Cc3ccccc3)NC(=O)c3cnccn3)O4)NC(=O)[C@@H](N)CC3CCC4OB([C@@H](CC(C)C)NC(=O)[C@@H](CC5CCCCC5)NC(=O)C5CNCCN5)OC4C3)C(=O)NCCCC[C@@H]3NC(=O)[C@@H](Cc4ccccc4)NC(=O)[C@H](CC(=O)O)NC(=O)CNC(=O)[C@H](CCCNC(=N)N)NC3=O)cc2O1` (some centres undefined), the growth is -15.9% (active) with SK-MEL-2 melanoma; -16.4% (active) in the assay with EKVX NSCLC; -40.2% (active) with SN12C renal; -27.2% (active) in the assay with UO-31 renal; -77.8% (active) in the assay with TK-10 renal; -11.9% (active) in the assay on ACHN renal. Further, the growth was -40.9% (active) in the assay with CAKI-1 renal; -96% (active) with A498 renal; 2.22% (active) in the assay on CCRF-CEM leukemia; 1.17% (active) in the assay on MOLT-4 leukemia; 1.49% (active) in the assay with SR leukemia; 0.76% (active) with RPMI-8226 leukemia. The growth is -45.3% (active) in the assay with OVCAR-8 ovarian; -31% (active) in the assay with OVCAR-5 ovarian; -26.7% (active) with OVCAR-4 ovarian; -30% (active) with SK-OV-3 ovarian; -8.65% (active) in the assay with IGROV1 ovarian; -49.3% (active) with OVCAR-3 ovarian. The growth is 5.06% (active) with HS 578T breast and -8.71% (active) in the assay with NCI/ADR-RES ovarian.
As for `C#CCOc1ccc2ncnc(Nc3cccc(CNC(=O)C=C)c3)c2c1`, the growth in the assay on SK-MEL-2 melanoma is 104% [8.25 µM]; in the assay with EKVX NSCLC, 98.6% [8.25 µM]; with SN12C renal it was 95.5% [8.25 µM]; in the assay on UO-31 renal it was 82.3% [8.25 µM]; in the assay on TK-10 renal, 91.5% [8.25 µM]; with ACHN renal, 95.8% [8.25 µM]. Besides, the growth in the assay with CAKI-1 renal is 96.3% [8.25 µM]; with A498 renal it was 58.8% [8.25 µM]; with CCRF-CEM leukemia it was 111% [8.25 µM]; with MOLT-4 leukemia it was 100% [8.25 µM]; in the assay with SR leukemia, 103% [8.25 µM]; with RPMI-8226 leukemia, 101% [8.25 µM]. The growth in the assay on OVCAR-8 ovarian was 95.8% [8.25 µM]; with OVCAR-5 ovarian it was 100% [8.25 µM]; with OVCAR-4 ovarian, 92.5% [8.25 µM]; in the assay on SK-OV-3 ovarian, 107% [8.25 µM]; with IGROV1 ovarian, 88.8% [8.25 µM]; in the assay on OVCAR-3 ovarian, 104% [8.25 µM]. In addition, the values for the growth in the assay on HS 578T breast and with NCI/ADR-RES ovarian were 91.9% [8.25 µM] and 107% [8.25 µM], respectively.
As to `O=C(CCN1C(=O)/C(=C/c2ccc(Cl)cc2)SC1=S)NCCCN1CCOCC1`, the growth in the assay with SK-MEL-2 melanoma is 106%; in the assay on EKVX NSCLC it was 90.9%; with SN12C renal, 98.5%; in the assay with UO-31 renal it was 84.9%; with TK-10 renal it was 110%; with ACHN renal it was 91.4%. The growth with CAKI-1 renal was 94.4%; in the assay on A498 renal, 106%; in the assay with CCRF-CEM leukemia, 103%; in the assay on MOLT-4 leukemia it was 102%; in the assay with SR leukemia it was 102%; in the assay with RPMI-8226 leukemia, 103%. The growth with OVCAR-8 ovarian is 92.4%; with OVCAR-5 ovarian it was 103%; in the assay on OVCAR-4 ovarian it was 102%; with SK-OV-3 ovarian, 88.2%; with IGROV1 ovarian, 110%; with OVCAR-3 ovarian it was 105%. Besides, the growth in the assay with HS 578T breast is 90.9%; in the assay on NCI/ADR-RES ovarian, 98.9%.
With `C#CCOc1ccc2ncnc(Nc3cccc(CNC(=O)CCl)c3)c2c1`, the growth is 49.6% [8.25 µM] with SK-MEL-2 melanoma; 58.7% [8.25 µM] in the assay on EKVX NSCLC; 30.3% [8.25 µM] with SN12C renal; 39.8% [8.25 µM] in the assay on UO-31 renal; 38% [8.25 µM] with TK-10 renal; 37.8% [8.25 µM] in the assay on ACHN renal. In addition, the growth with CAKI-1 renal was 39.6% [8.25 µM]; with A498 renal it was -1.38% [8.25 µM] (active); in the assay with CCRF-CEM leukemia, 14.4% [8.25 µM]; with MOLT-4 leukemia, 15.1% [8.25 µM]; in the assay with SR leukemia, 25.1% [8.25 µM]; in the assay on RPMI-8226 leukemia it was 37.7% [8.25 µM]. The growth with OVCAR-8 ovarian is 38.8% [8.25 µM]; with OVCAR-5 ovarian, 65.9% [8.25 µM]; in the assay on OVCAR-4 ovarian it was 27.2% [8.25 µM]; in the assay on SK-OV-3 ovarian it was 48.1% [8.25 µM]; in the assay on IGROV1 ovarian, -5.04% [8.25 µM] (active); in the assay with OVCAR-3 ovarian, 29.3% [8.25 µM]. Besides, the growth in the assay with NCI/ADR-RES ovarian is 90.3% [8.25 µM].
For the molecule `CCN(CC)CCCCNc1c2ccc(Cl)cc2nc2ccc(OC)cc12`, the growth with SK-MEL-2 melanoma was 2.05% (active); in the assay with EKVX NSCLC, -8.96% (active); in the assay with SN12C renal, 4.57% (active); with UO-31 renal it was -14.6% (active); with TK-10 renal, 15.4%; in the assay on ACHN renal it was -56.7% (active). Moreover, the growth is 9.92% (active) in the assay on CAKI-1 renal; -83.9% (active) in the assay with A498 renal; -27.8% (active) in the assay on CCRF-CEM leukemia; -22.2% (active) in the assay on MOLT-4 leukemia; -19% (active) in the assay on SR leukemia; -33.9% (active) in the assay with RPMI-8226 leukemia. Also, the growth was 5.44% (active) with OVCAR-8 ovarian; -12.2% (active) with OVCAR-5 ovarian; -50.2% (active) in the assay on OVCAR-4 ovarian; 7.93% (active) with SK-OV-3 ovarian; 3.67% (active) in the assay on IGROV1 ovarian; -25.8% (active) in the assay with OVCAR-3 ovarian. In addition, the growth in the assay on HS 578T breast is -23.2% (active); in the assay with NCI/ADR-RES ovarian, 4.68% (active).
For the molecule `CCOc1cc2ncc(C#N)c(Nc3ccc(F)c(Cl)c3)c2cc1NC(=O)CC1CCSS1` (centres undefined), the growth in the assay on SK-MEL-2 melanoma is -49.2% (active); in the assay with EKVX NSCLC, -55% (active); in the assay with SN12C renal, -55.9% (active); in the assay with UO-31 renal, -92.4% (active); in the assay on TK-10 renal it was -74.2% (active); in the assay with ACHN renal it was -90.7% (active). For the same molecule, the growth with CAKI-1 renal is -73.4% (active); with A498 renal, -53.7% (active); with CCRF-CEM leukemia, -20.2% (active); with MOLT-4 leukemia, -47% (active); in the assay with SR leukemia, -27.8% (active); with RPMI-8226 leukemia, -5.51% (active). Also, the growth in the assay with OVCAR-8 ovarian is -41.7% (active); in the assay on OVCAR-5 ovarian, -40.6% (active); in the assay with OVCAR-4 ovarian it was -69.4% (active); in the assay with SK-OV-3 ovarian, -91.7% (active); in the assay on IGROV1 ovarian, -45.9% (active); in the assay on OVCAR-3 ovarian, -86.3% (active). Also, the growth was -17.4% (active) in the assay on HS 578T breast and -30.3% (active) in the assay with NCI/ADR-RES ovarian.
